Assay [1] can be described thus: qHTS of pediatric cancer cell lines to identify multiple opportunities for drug repurposing: Primary screen for LAN-5 cells (AID 1347100). Further: potency means the concentration at half of the fitted maximal effect. An outline of the steps: (§1)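 Cells (500-1,000/well) in growth media were settled 5 h at 37 degrees C, then given compounds for 48 h. Viability was read as CellTiter-Glo luminescence. Primary runs used MIPE at 11 points (0.78 nM-46 µM) and NPC at 8 points (0.59 nM-46 µM); follow-ups used 11 points.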
For orientation: In qHTS, concentration-response curves come from the screen itself.

A short description of assay [2]: qHTS of pediatric cancer cell lines to identify multiple opportunities for drug repurposing: Primary screen for BT-12 cells (AID 1347101). Further: nearly all actives have a fitted effect of over 25% in size. Further: potency means the concentration at half of the fitted maximal effect. An outline of the steps: (§2)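 Cells (500-1,000/well) rested 5 h, then received compounds for 48 h; metabolically active cells were measured by CellTiter-Glo luminescence. Final concentrations spanned up to 46 µM (MIPE, 11-point) or 0.59 nM-46 µM (NPC, 8-point) in primary screens, 11-point in follow-ups.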

Assay [3] can be described thus: qHTS of pediatric cancer cell lines to identify multiple opportunities for drug repurposing: Primary screen for Rh18 cells (AID 1347102). Further: nearly all actives have a fitted effect of over 65% in size. Further: potency means the concentration at half of the fitted maximal effect. The gist of the method:
as §1

Assay [4] can be described thus: qHTS of pediatric cancer cell lines to identify multiple opportunities for drug repurposing: Primary screen for RD cells (AID 1347104). Further: nearly all actives have a fitted effect of over 55% in size. Further: potency means the concentration at half of the fitted maximal effect. The gist of the method: (§3)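 Quantitative HTS format: each compound titrated (MIPE 11 points from 0.78 nM, NPC 8 points from 0.59 nM) onto cells plated 5 hours earlier. After 48 h at 37 degrees C, CellTiter-Glo luminescence was recorded.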

Assay [5] is described as follows: qHTS of pediatric cancer cell lines to identify multiple opportunities for drug repurposing: Primary screen for control Hh wild type fibroblast cells (AID 1347106).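 Further: series mostly up to about 46 µM; a drop in luminescence marks cytotoxicity and a rise apparent proliferation; nearly all actives have a fitted effect of over 55% in size.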 An outline of the steps:
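Viability after 48 h compound treatment at 37C, 500-1,000 cells/well, read as ATP luminescence with CellTiter-Glo. Primary screens used 11-point (MIPE, 0.78 nM-46 µM) or 8-point (NPC, 0.59 nM-46 µM) final concentrations; follow-up screens used 11-point dilutions.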

A short description of assay [6]: qHTS of pediatric cancer cell lines to identify multiple opportunities for drug repurposing: Primary screen for Rh30 cells (AID 1347107). Further: series mostly up to about 46 µM; nearly all actives have a fitted effect of over 75% in size. The gist of the method:
as §1

Assay [7] in a line: qHTS of pediatric cancer cell lines to identify multiple opportunities for drug repurposing: Primary screen for MG 63 (6-TG R) cells (AID 1347105). Further: nearly all actives have a fitted effect of over 50% in size. Further: potency means the concentration at half of the fitted maximal effect. The gist of the method: as §3
Assay [8] can be described thus: qHTS of pediatric cancer cell lines to identify multiple opportunities for drug repurposing: Primary screen for OHS-50 cells (AID 1347103). Further: nearly all actives have a fitted effect of over 40% in size. Further: potency means the concentration at half of the fitted maximal effect. The gist of the method:
as §2

Here are results for 25 molecules from PubChem BioAssay (NCATS).

“And” between values parts separate entries of the source, which are not always exact repeats. Identical values can stand only once. Records with an inconclusive call do not appear. The source made the active and inactive calls. The call rests on the fitted dose curve; in most records, active means well fitted curve in the direction sought with a large enough effect; inconclusive means small, poorly fitted or top-dose-only effect, or another doubt; inactive means no such curve, though single readings can be large; an effect the other way counts as inactive or inconclusive.

For `C[C@@H]1CCN(C(=O)CC#N)C[C@H]1N(C)c1ncnc2[nH]ccc12`, the Potency entry in assay [1], in assay [2], in assay [3], in assay [4], in assay [5] and in assay [6] was “inactive” throughout.
Turning to `N#CC1(c2ccc(NC(=O)c3cccnc3NCc3ccncc3)cc2)CCCC1`, the Potency result in assay [1], in assay [3], in assay [4], in assay [7] and in assay [6] was “inactive” each time.
Take `CC(C)(C)COc1ccc(-n2cc(C(=O)O)cn2)cc1C#N`: the Potency entry in assay [1], in assay [2], in assay [3], in assay [4], in assay [7] and in assay [5] was “inactive” each time. The Potency entry in assay [6] was “inactive”.
For `CC(C)=CC[C@@H](O)C1=CC(=O)c2c(O)ccc(O)c2C1=O`, the results for the Potency in assay [1], in assay [2] and in assay [4] were 14.8 µM (active), 17.2 µM (active) and 26.4 µM (active), respectively.
In the case of `CC[C@@]1(O)C[C@H](O[C@H]2C[C@H](N(C)C)[C@H](O[C@H]3C[C@H](O)[C@H](O[C@H]4CCC(=O)[C@H](C)O4)[C@H](C)O3)[C@H](C)O2)c2c(cc3c(c2O)C(=O)c2c(O)cccc2C3=O)[C@@H]1C(=O)OC`, the Potency in assay [1] was 2.35 µM (active). Further, the Potency result in assay [3], in assay [4], in assay [7], in assay [5] and in assay [6] was “inactive” each time.
In the case of `CN(C)CCC=C1c2ccccc2COc2ccc(CC(=O)O)cc21`, the Potency entry in assay [1], in assay [2], in assay [3], in assay [8] and in assay [5] was “inactive” throughout.
With `C[C@]12CC[C@@H]3c4ccc(O)cc4CC[C@H]3[C@H]1C[C@@H](O)[C@H]2O`, the Potency result in assay [1], in assay [3], in assay [8], in assay [4], in assay [7] and in assay [5] was “inactive” in each case. Further, in assay [6], the Potency entry is “inactive”.
For `Cc1ccc(C(C)(O)c2nc3ccccc3s2)c(C)c1` (configuration not stated), in assay [1], the Potency is 3.72 µM (active). For the same molecule, the Potency entry in assay [3], in assay [4], in assay [5] and in assay [6] was “inactive” in each case.
As for `Nc1ncnc2ccccc12`, the Potency entry in assay [1], in assay [2], in assay [3], in assay [8], in assay [4] and in assay [7] was “inactive” throughout. Also, the Potency entry in assay [6] is “inactive”.
`Cc1ccc([C@@H]2O[C@H](CO)[C@@H](O)[C@H](O)[C@@H]2O)cc1Cc1ccc(-c2ccc(F)cc2)s1`: the Potency entry in assay [1], in assay [3], in assay [7] and in assay [5] was “inactive” throughout. The Potency in assay [8] is 34.3 µM (active).
For the molecule `Cc1[nH]c(C=C2C(=O)Nc3ccc(S(=O)(=O)Cc4c(Cl)cccc4Cl)cc32)c(C)c1C(=O)N1CCC[C@H]1CN1CCCC1`, the Potency was 14.8 µM (active) in assay [1]; 14.8 µM (active) in assay [3]; 30.6 µM (active) in assay [8]; 18.7 µM (active) in assay [4]; 23.5 µM (active) in assay [7]. Besides, the Potency result in assay [5] is “inactive”.
`COc1cc2ncnc(Nc3ccc(F)c(Cl)c3)c2cc1OCCCN1CCOCC1`: the Potency in assay [1] was 6.05 µM (active); in assay [2], 39.5 µM (active); in assay [3] it was 34 µM (active); in assay [8], 8.85 µM (active) and 17.4 µM (active); in assay [4], 6.79 µM (active) and 23.7 µM (active); in assay [7], 27 µM (active). Moreover, the Potency entry in assay [6] is “inactive”.
For `CC(=Cc1ccccc1)C=C1SC(=S)N(CC(=O)O)C1=O`, the Potency result in assay [1], in assay [2], in assay [3], in assay [8], in assay [4] and in assay [7] was “inactive” each time. The Potency entry in assay [6] was “inactive”.
For `Cc1ccc(Nc2cc(-c3cccc(N4C(=O)c5ccccc5C4=O)c3)ncn2)cc1NS(C)(=O)=O`, the Potency in assay [1] was 23.5 µM (active). Also, the Potency result in assay [3], in assay [7] and in assay [5] was “inactive” in each case.
`N#Cc1ccc(NC(=O)Nc2ccccc2Br)c2n[nH]nc12`: the Potency in assay [1] was 26.4 µM (active); in assay [8], 21.7 µM (active). In addition, the Potency result in assay [3], in assay [4], in assay [7] and in assay [6] was “inactive” in each case.
Regarding `CC(C)C(=O)Nc1ncc(-c2cc(C(F)F)nn2-c2c(Cl)cccc2Cl)s1`, the Potency is 23.5 µM (active) in assay [1] and 27.3 µM (active) in assay [8]. Moreover, the Potency result in assay [6] was “inactive”.
Regarding `CC(C)(C(=O)NCC(F)(F)C(F)(F)F)C(=O)N[C@@H]1C(=O)Nc2ccccc2-c2ccccc21`, the Potency in assay [1] was 0.662 µM (active); in assay [2], 1.09 µM (active). Besides, the Potency result in assay [3], in assay [7] and in assay [5] was “inactive” throughout.
With `COc1ccc2c3c1OC1C[C@@H](O)C=C[C@@]31CCN(C)C2` (some centres not stated), the Potency result in assay [1], in assay [2], in assay [3], in assay [8], in assay [7] and in assay [5] was “inactive” each time.
As to `CC#CCn1c(N2CCC[C@@H](N)C2)nc2c1c(=O)n(Cc1nc(C)c3ccccc3n1)c(=O)n2C`, the Potency entry in assay [1], in assay [2], in assay [3], in assay [8] and in assay [7] was “inactive” throughout.
With `CCOC1OC(=O)C[C@H]1NC(=O)[C@@H]1CCCN1C(=O)[C@@H](NC(=O)c1ccc(N)c(Cl)c1)C(C)(C)C` (some centres not stated), the values for the Potency in assay [1], in assay [2] and in assay [8] were 0.833 µM (active), 1.37 µM (active) and 1.22 µM (active), respectively. Besides, the Potency entry in assay [3], in assay [7] and in assay [6] was “inactive” throughout.
As for `O=C(NCc1ccccc1)c1csc(Nc2ccncn2)n1`, the Potency in assay [1] was 13.2 µM (active); in assay [2], 19.3 µM (active); in assay [3], 23.5 µM (active); in assay [4] it was 29.6 µM (active); in assay [7], 23.5 µM (active).
`O=C(O)c1ccc(-c2cc3cccnc3c(-c3ccc4nonc4c3)n2)cc1`: the Potency in assay [1] is 20.9 µM (active); in assay [2] it was 27.3 µM (active); in assay [8], 27.3 µM (active); in assay [4], 26.4 µM (active). Further, the Potency entry in assay [5] and in assay [6] was “inactive” throughout.
As to `CC(C)C[C@H](CC(=O)O)C(=O)N[C@@H](Cc1c[nH]c2ccccc12)C(=O)N[C@@H](C)c1ccccc1`, in assay [1], the Potency was 2.64 µM (active). Besides, the Potency entry in assay [3], in assay [4], in assay [7] and in assay [6] was “inactive” throughout.
For the molecule `O=c1cc(-c2cccc3c2Sc2ccccc2S3)oc(N2CCOCC2)c1`, the Potency entry in assay [1], in assay [2], in assay [3], in assay [5] and in assay [6] was “inactive” throughout.
On to `CC[C@@H]1C=C(C)C[C@H](C)C[C@H](OC)[C@H]2O[C@@](O)(C(=O)C(=O)N3CCCC[C@@H]3C(=O)O[C@H](C(C)=C[C@@H]3CC[C@H](Cl)[C@H](OC)C3)[C@H](C)[C@@H](O)CC1=O)[C@H](C)C[C@H]2OC`, for which the Potency was 11.8 µM (active) in assay [1] and 8.63 µM (active) in assay [8]. Also, the Potency result in assay [7], in assay [5] and in assay [6] was “inactive” each time.
